From PubChem BioAssay (Tox21)
Records with an inconclusive call do not appear. Calls of active or inactive are those of the source. Unless noted, calls follow the shape of the dose curve; as a rule, active = well fitted curve in the direction sought with a large enough effect in the repeat runs; inconclusive = weak or mixed curves; inactive = no such curve, though single readings can be large; an effect the other way counts as inactive or inconclusive.

Key:
[1] = target: Retinoic acid receptor RXR-alpha (Homo sapiens) (UniProt P19793); assay: qHTS assay to identify small molecule agonists of the RXR signaling pathway (AID 1159527; calls by dose curve; also: nearly all actives have a fitted effect of over 35% in size)
Summary of the method: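 qHTS of the Tox21 10K library in GeneBLAzer RXR-alpha HEK 293T cells carrying a beta-lactamase reporter […]; 16 hr treatment, 9-cis retinoic acid as agonist control, FRET read-out.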

[2] = qHTS assay to identify small molecule antagonists of the retinoid acid receptor (RAR) signaling pathway - cell viability counter screen (AID 1159551); also: nearly all actives have a fitted effect of over 35% in size
Summary of the method: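 Retinol-stimulated (1 uM final) C3RL4 cells, compound 6 h, 37 C; readout CellTiter-Glo luminescence (ATP) after 30 min RT incubation.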

[3] = qHTS assay to identify small molecule antagonists of the estrogen related receptor (ERR) signaling pathway from Tox21 library - cell viability counter screen (AID 1224834); also: nearly all actives have a fitted effect of over 30% in size
Summary of the method: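 After 17.5 h of compound exposure at 37 C, ERR cells are incubated with CellTiter-Fluor for 30 min and fluorescence intensity serves as the viability measure.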

[4] = target: Luciferin 4-monooxygenase (Photinus pyralis) (UniProt P08659); assay: qHTS assay to identify small molecule inhibitors of firefly luciferase (AID 1224835); also: series mostly up to about 120 µM; nearly all actives have a fitted effect of over 25% in size
Summary of the method: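 Inhibition of purified Photinus luciferase is measured by luminescence. Substrate levels (D-luciferin, ATP) sit at their KM values. Each compound is tested in a concentration series.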

[5] = qHTS assay to identify small molecule agonists of the constitutive androstane receptor (CAR) signaling pathway - cell viability counter screen (AID 1224836); also: series mostly up to about 92 µM; nearly all actives have a fitted effect of over 45% in size
Summary of the method: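 Counter screen multiplexed with the CAR reporter readout: HepG2 cells co-transfected with hCAR and the CYP2B6-2.2kb construct receive a 15-concentration compound series and 0.75 uM PK11195 (final), then CellTiter-Fluor fluorescence is read after 23 h.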

[6] = qHTS assay to identify small molecule antagonists of the constitutive androstane receptor (CAR) signaling pathway - cell viability counter screen (AID 1224837); also: series mostly up to about 92 µM; nearly all actives have a fitted effect of over 45% in size
Summary of the method: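 Counter screen run in HepG2-CYP2B6-hCAR cells: 4 hr settle, compound titration (15 concentrations) with 50 nM CITCO, 23 hr at 37 C/5% CO2, CellTiter-Fluor fluorescence.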

[7] = target: Nuclear receptor subfamily 1 group I member 3 (Homo sapiens) (UniProt Q14994); assay: qHTS assay to identify small molecule agonists of the constitutive androstane receptor (CAR) signaling pathway (AID 1224839); also: series mostly up to about 92 µM; nearly all actives have a fitted effect of over 15% in size
Summary of the method: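 A 15-concentration quantitative screen uses HepG2 cells co-transfected stably with human CAR and CYP2B6-2.2kb reporter. Treatment lasts 24 h with 0.75 uM PK11195 final present; ONE-Glo luminescence is the signal.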

[8] = qHTS assay to identify small molecule antagonists of the estrogen related receptor signaling pathway with the pleiotropic PPARgamma coactivator (PGC) from Tox21 10K library - cell viability counter screen (AID 1224840; active = well fitted cell-killing curve with a large enough effect in the repeat runs, not every such curve was filed as active; also: nearly all actives have a fitted effect of over 40% in size)
Summary of the method: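 Following seeding of 2,000 PGC/ERR cells/well and 6 hours' incubation, test compounds were delivered in DMSO. The plates then sat 17.5 hours at 37 C before a fluorogenic live-cell protease reagent (CellTiter-Fluor) was read after 30 min.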

[9] = target: Thyrotropin receptor (Homo sapiens) (UniProt P16473); assay: qHTS assay to identify small molecule agonists of the thyroid stimulating hormone receptor (TSHR) signaling pathway (AID 1224843; calls by dose curve; also: nearly all actives have a fitted effect of over 45% in size)
Summary of the method: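 HEK293 cells stably bearing the thyrotropin receptor were plated at 800 cells/well and challenged with compound (30 min, RT). Accumulated cAMP was quantified via cAMP-d2 competing for cryptate-tagged antibody.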

[10] = qHTS assay to identify small molecule agonists of the hypoxia (HIF-1) signaling pathway - cell viability counter screen (AID 1224844; calls by dose curve; also: nearly all actives have a fitted effect of over 50% in size)
Summary of the method: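 Cells (HRE-bla ME-180, 2,000 per well) sat 5 hrs at 37C, got compound for 17 hrs, were read for CCF4-AM FRET, and were finally lysed with CellTiter-Glo for a 30 min room-temperature luminescence read.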

[11] = qHTS assay to identify small molecule agonists of H2AX (AID 1224845; active = well fitted activation curve with a large enough effect in the signal ratio in the repeat runs, not every such curve was filed as active; the % refers to the signal ratio)
Summary of the method: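 Phospho-H2AX Ser139 measured by HTRF (ex 320 nm; em 665 and 620 nm) after 24 hr antibody incubation. Compounds, 15 concentrations, 0.76% DMSO, were applied to CHO-K1 cells for 3hr at 37C before lysis.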

[12] = qHTS assay to identify small molecule agonists of the hypoxia (HIF-1) signaling pathway (AID 1224846; active = well fitted activation curve with a large enough effect in the signal ratio in the repeat runs, not every such curve was filed as active; the % refers to the signal ratio)
Summary of the method: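 A low-serum medium (0.5% dialyzed FBS) holding 2,000 HRE-bla ME-180 cells per well is preincubated for 5 hrs, dosed with compounds by pintool, and kept a further 17 hrs at 37C, 5% CO2 before CCF4-AM FRET detection of beta-lactamase.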

[13] = qHTS assay to identify small molecule antagonists of the retinoic acid receptor (RAR) signaling pathway (AID 1159552; also: nearly all actives have a fitted effect of over 50% in size)
Summary of the method: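 Quantitative HTS in C3RL4 RARE-luciferase reporter cells. Compounds were added with 1 uM (final) retinol; luminescence was read after 6 hr.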

[14] = qHTS assay to identify small molecule agonists of the retinoic acid receptor (RAR) signaling pathway (AID 1159553)
Summary of the method: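 Reporter readout comes from luciferase under RARE control in C3RL4 cells; compound exposure lasts 6 hr at 37 C in 5% CO2, and luminescence is recorded following a 30 min room-temperature incubation with reagent.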

[15] = target: Nuclear receptor subfamily 1 group I member 3 (Homo sapiens) (UniProt Q14994); assay: qHTS assay to identify small molecule antagonists of the constitutive androstane receptor (CAR) signaling pathway (AID 1224838);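 also: HepG2 cells stably expressing hCAR with CYP2B6 luciferase reporter stimulated by CITCO; nearly all actives have a fitted effect of over 40% in size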
Summary of the method: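 Cell line: HepG2 double-stable for hCAR and CYP2B6-2.2kb reporter. Agonist: CITCO, 50 nM final. Compounds: 15 concentrations, 24 h, 37 C. Detection: ONE-Glo luminescence.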

[16] = qHTS assay to identify small molecule agonists of H2AX - cell viability counter screen (AID 1224847; calls by dose curve; also: top concentration of the series differs between compounds; nearly all actives have a fitted effect of over 30% in size)
Summary of the method: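 We seed wild-type CHO-K1 cells overnight, treat them for 3 hr at 37C with compounds in 15-concentration series, and quantify remaining viability by CellTiter-Glo luminescence.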

[17] = qHTS assay to identify small molecule agonists of the RXR signaling pathway - cell viability counter screen (AID 1159529); also: series mostly up to about 77 µM; nearly all actives have a fitted effect of over 50% in size
Summary of the method: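 Cell viability is measured by CellTiter-Glo luminescence, 30 min at room temperature, in wells already read for beta-lactamase. Engineered HEK 293T cells (RXR-alpha-UAS-bla) are dosed 16 hr at 37 C. Tetraoctyl ammonium bromide serves as positive control.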

[18] = qHTS assay to identify small molecule antagonists of the estrogen related receptor signaling pathway with the pleiotropic PPARgamma coactivator (PGC) from Tox21 10K library (AID 1224841; call rule not given here; also: series mostly up to about 92 µM; actives are mostly falling curves and most rising ones were filed inactive; nearly all actives have a fitted effect of over 50% in size)
Summary of the method: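 qHTS antagonist format: PGC/ERR cells, 2k/well, compound in DMSO by pin transfer after 6 h attachment, 18 h treatment at 37 C, One-Glo luminescence read at 30 min.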

[19] = qHTS assay to identify small molecule agonists of the estrogen related receptor signaling pathway with the pleiotropic PPARgamma coactivator (PGC) from Tox21 10K library (AID 1224842); also: nearly all actives have a fitted effect of over 15% in size
Summary of the method: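 Luminescence from One-Glo (30 min, room temperature) measured after PGC/ERR cells had 18 h at 37 C with pinned compound (23 nL in DMSO). Cells had been seeded at 2,000 per well and pre-incubated 6 h.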

[20] = qHTS assay to identify small molecule antagonists of the estrogen related receptor (ERR) signaling pathway from Tox21 library (AID 1224848); also: nearly all actives have a fitted effect of over 50% in size
Summary of the method: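 Reading was by luminescence 30 min after ONE-Glo addition. Before that, ERR cells at 2,000 per well had rested 6 h at 37 C/5% CO2 and then received pin-tooled compounds in DMSO for 18 h at 37 C.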

Measured: Potency

Sequence of Thyrotropin receptor (Homo sapiens) (P16473 whole entry, looked up): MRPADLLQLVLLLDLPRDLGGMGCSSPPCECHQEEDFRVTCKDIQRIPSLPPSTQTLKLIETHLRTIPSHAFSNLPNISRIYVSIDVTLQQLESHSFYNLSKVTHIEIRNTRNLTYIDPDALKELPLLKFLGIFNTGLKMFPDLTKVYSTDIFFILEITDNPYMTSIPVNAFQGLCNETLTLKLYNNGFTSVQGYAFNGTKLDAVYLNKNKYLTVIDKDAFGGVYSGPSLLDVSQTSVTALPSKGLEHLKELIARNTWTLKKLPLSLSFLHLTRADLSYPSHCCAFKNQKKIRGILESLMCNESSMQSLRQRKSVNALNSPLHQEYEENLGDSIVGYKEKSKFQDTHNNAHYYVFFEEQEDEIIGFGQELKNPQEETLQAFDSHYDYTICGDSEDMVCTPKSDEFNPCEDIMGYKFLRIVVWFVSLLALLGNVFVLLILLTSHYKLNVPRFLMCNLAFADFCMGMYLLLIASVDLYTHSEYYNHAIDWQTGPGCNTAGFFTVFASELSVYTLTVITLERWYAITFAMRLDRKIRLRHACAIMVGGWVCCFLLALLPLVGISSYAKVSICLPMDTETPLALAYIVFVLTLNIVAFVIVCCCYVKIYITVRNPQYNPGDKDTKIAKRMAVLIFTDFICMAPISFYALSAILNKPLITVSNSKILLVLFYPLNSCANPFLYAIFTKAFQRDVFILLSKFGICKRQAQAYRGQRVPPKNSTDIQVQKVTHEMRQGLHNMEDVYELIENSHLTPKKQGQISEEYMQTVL
Sequence of Retinoic acid receptor RXR-alpha (Homo sapiens) (P19793 whole entry, looked up): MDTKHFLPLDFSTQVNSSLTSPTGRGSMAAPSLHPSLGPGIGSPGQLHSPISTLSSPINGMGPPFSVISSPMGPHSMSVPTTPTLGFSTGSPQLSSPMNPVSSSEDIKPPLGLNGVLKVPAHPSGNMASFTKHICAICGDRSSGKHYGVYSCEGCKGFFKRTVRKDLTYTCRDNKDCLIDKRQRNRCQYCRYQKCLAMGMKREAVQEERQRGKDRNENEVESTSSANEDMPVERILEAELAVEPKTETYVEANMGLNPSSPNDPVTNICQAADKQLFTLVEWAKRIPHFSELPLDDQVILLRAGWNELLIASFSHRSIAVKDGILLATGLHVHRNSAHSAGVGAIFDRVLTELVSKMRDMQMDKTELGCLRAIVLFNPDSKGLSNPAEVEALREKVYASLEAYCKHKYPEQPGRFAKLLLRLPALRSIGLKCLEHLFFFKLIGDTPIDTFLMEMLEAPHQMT
Sequence of Luciferin 4-monooxygenase (Photinus pyralis) (P08659 whole entry, looked up): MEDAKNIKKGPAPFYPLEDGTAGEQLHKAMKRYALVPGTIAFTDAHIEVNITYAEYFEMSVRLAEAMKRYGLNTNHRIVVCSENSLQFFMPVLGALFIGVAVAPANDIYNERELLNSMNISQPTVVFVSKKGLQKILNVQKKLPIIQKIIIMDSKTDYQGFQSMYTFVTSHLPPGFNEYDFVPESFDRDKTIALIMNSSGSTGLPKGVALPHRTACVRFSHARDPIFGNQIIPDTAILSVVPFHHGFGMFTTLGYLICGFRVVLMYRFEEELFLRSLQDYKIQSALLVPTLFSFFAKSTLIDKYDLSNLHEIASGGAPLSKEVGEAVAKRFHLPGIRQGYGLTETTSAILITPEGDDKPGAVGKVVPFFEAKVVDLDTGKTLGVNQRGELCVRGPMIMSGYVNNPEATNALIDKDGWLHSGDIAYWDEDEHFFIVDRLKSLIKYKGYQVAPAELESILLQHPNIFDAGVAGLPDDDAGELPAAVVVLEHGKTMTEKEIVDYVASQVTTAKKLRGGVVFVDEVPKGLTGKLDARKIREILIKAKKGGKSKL
Sequence of Nuclear receptor subfamily 1 group I member 3 (Homo sapiens) (Q14994 whole entry, looked up): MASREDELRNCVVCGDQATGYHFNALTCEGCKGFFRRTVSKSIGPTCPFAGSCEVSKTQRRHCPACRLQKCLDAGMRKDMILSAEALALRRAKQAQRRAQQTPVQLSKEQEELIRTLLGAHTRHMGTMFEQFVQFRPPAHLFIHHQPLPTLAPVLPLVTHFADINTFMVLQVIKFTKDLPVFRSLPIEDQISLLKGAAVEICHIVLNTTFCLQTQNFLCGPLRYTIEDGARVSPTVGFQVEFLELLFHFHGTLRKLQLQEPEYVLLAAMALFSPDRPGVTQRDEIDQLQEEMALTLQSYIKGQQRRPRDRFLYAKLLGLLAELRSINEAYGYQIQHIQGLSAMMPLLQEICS

COc1ccc(CCO)cc1
not listed: [13] | [14] | [15] | [16] | [17] | [18] | [19] | [20]
inactive: all other assays above

NCCOCCN
not listed: [3] | [6] | [17] | [18] | [19] | [20]
inactive: all other assays above

CC12CCC(C1)C(C)(C)C2O (stereo unspecified)
not listed: [10] | [15] | [17] | [18] | [19] | [20]
inactive: all other assays above

c1ccc2c(CC3=NCCN3)cccc2c1
not listed: [1] | [9] | [10] | [12]
inactive: all other assays above

CC(C)(C)NC[C@H](O)COc1cccc2c1CCCC2=O
not listed: [6] | [9] | [12] | [17]
inactive: all other assays above

CCCCCCC1(C)CCC(=O)O1 (stereo unspecified)
not listed: [1] | [16] | [18] | [19] | [20]
inactive: all other assays above

CC(C)OC(=O)CCC(=O)OC(C)C
not listed: [13] | [14] | [17] | [18] | [19] | [20]
inactive: all other assays above

CCCCCCCCCCCCCBr
not listed: [4] | [9] | [10] | [17]
inactive: all other assays above

CC(=O)Nc1ccc(OC(=O)c2ccccc2OC(C)=O)cc1
not listed: [10] | [14] | [17] | [18] | [19] | [20]
inactive: all other assays above
